From PubChem BioAssay AID1159580 (chemical genetic matrix, 2015)
About 2,000 (36%) of roughly 5,500 compounds were called active. Inconclusive results (about 18%) are left out. No stated cut-off is given here; in the data, active means normalized growth mostly below about 0.91 (no sharp cut-off); inconclusive means no clear call, values can overlap the other calls; inactive means mostly above about 0.92. Some of the results follow.

Assay: chemical genetic growth profiling, strain panel (AID 1159580);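 further: tested at 20 µM; growth read once vehicle control cultures reached saturation at 30 °C; 1 = growth at the plate median or of vehicle wells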
Conditions: growth OD

Measured: normalized growth

CC1=C2[C@](C)(C=CC1=O)C[C@H](O)[C@H]1[C@H](C)C(=O)O[C@]21C
inactive: S. cerevisiae deletion strains, locus YAL013W, strain DEP1, stronger effect = lower value 1.01 | S. cerevisiae deletion strains, locus YBR021W, strain FUR4, stronger effect = lower value 1 | S. cerevisiae deletion strains, locus YBR229C, strain ROT2, stronger effect = lower value 1.01 | S. cerevisiae deletion strains, locus YCL029C, strain bik1, stronger effect = lower value 1.03 | S. cerevisiae deletion strains, locus YDL035C, strain GPR1, stronger effect = lower value 1.02 | S. cerevisiae deletion strains, locus YDL074C, strain BRE1, stronger effect = lower value 1.01 | S. cerevisiae deletion strains, locus YDL101C, strain DUN1, stronger effect = lower value 1.02 | S. cerevisiae deletion strains, locus YDL134C, strain PPH21, stronger effect = lower value 1.01 | S. cerevisiae deletion strains, locus YDL185W, strain tfp1, stronger effect = lower value 1.03 | S. cerevisiae deletion strains, locus YDL192W, strain arf1, stronger effect = lower value 1.04 | S. cerevisiae deletion strains, locus YDR101C, strain arx1, stronger effect = lower value 1.01 | S. cerevisiae deletion strains, locus YDR150W, strain NUM1, stronger effect = lower value 1.01 | S. cerevisiae deletion strains, locus YDR162C, strain NBP2, stronger effect = lower value 1.03 | S. cerevisiae deletion strains, locus YDR318W, strain mcm21, stronger effect = lower value 1.03 | S. cerevisiae deletion strains, locus YDR388W, stronger effect = lower value 1.02 | S. cerevisiae deletion strains, locus YDR502C, strain sam2, stronger effect = lower value 1.03 | S. cerevisiae deletion strains, locus YEL061C, strain CIN8, stronger effect = lower value 1.01 | S. cerevisiae deletion strains, locus YER110C, stronger effect = lower value 1.03 | S. cerevisiae deletion strains, locus YER155C, strain BEM2, stronger effect = lower value 1.01 | S. cerevisiae deletion strains, locus YER167W, strain BCK2, stronger effect = lower value 1.02 | S. cerevisiae deletion strains, locus YGL078C, strain dbp3, stronger effect = lower value 1.04 | S. cerevisiae deletion strains, locus YGL086W, strain mad1, stronger effect = lower value 1.02 | S. cerevisiae deletion strains, locus YGL248W, strain PDE1, stronger effect = lower value 1.01 | S. cerevisiae deletion strains, locus YGR078C, strain PAC10, stronger effect = lower value 1.01 | S. cerevisiae deletion strains, locus YGR135W, strain pre9, stronger effect = lower value 1.01 | S. cerevisiae deletion strains, locus YGR229C, strain SMI1, stronger effect = lower value 1.01 | S. cerevisiae deletion strains, locus YGR252W, strain gcn5, stronger effect = lower value 1.07 | S. cerevisiae deletion strains, locus YHR030C, strain SLT2, stronger effect = lower value 1.01 | S. cerevisiae deletion strains, locus YHR079C, strain IRE1 (second series), stronger effect = lower value 1.03 | S. cerevisiae deletion strains, locus YHR094C, strain hxt1, stronger effect = lower value 1.03 | S. cerevisiae deletion strains, locus YHR129C, strain ARP1, stronger effect = lower value 1.01 | S. cerevisiae deletion strains, locus YHR200W, strain rpn10, stronger effect = lower value 1.03 | S. cerevisiae deletion strains, locus YIL066C, strain RNR3, stronger effect = lower value 1.03 | S. cerevisiae deletion strains, locus YIL073C, strain SPO22, stronger effect = lower value 1.1 | S. cerevisiae deletion strains, locus YIL125W, strain kgd1, stronger effect = lower value 1.03 | S. cerevisiae deletion strains, locus YIR030C, strain dcg1, stronger effect = lower value 1.02 | S. cerevisiae deletion strains, locus YJL095W, strain BCK1, stronger effect = lower value 1.01 | S. cerevisiae deletion strains, locus YJL134W, strain LCB3, stronger effect = lower value 1 | S. cerevisiae deletion strains, locus YJL168C, strain set2, stronger effect = lower value 1.03 | S. cerevisiae deletion strains, locus YJL187C, strain SWE1 (second series), stronger effect = lower value 1.01 | S. cerevisiae deletion strains, locus YJR043C, strain POL32, stronger effect = lower value 1.02 | S. cerevisiae deletion strains, locus YJR075W, strain HOC1, stronger effect = lower value 1.02 | S. cerevisiae deletion strains, locus YKL009W, strain mrt4, stronger effect = lower value 1.04 | S. cerevisiae deletion strains, locus YKL068W, stronger effect = lower value 1.04 | S. cerevisiae deletion strains, locus YKL085W, strain MDH1 (second series), stronger effect = lower value 1.02 | S. cerevisiae deletion strains, locus YKL085W, strain MDH1, stronger effect = lower value 1.02 | S. cerevisiae deletion strains, locus YKL190W, strain CNB1, stronger effect = lower value 1.01 | S. cerevisiae deletion strains, locus YKR001C, strain vps1, stronger effect = lower value 1.03 | S. cerevisiae deletion strains, locus YLR039C, strain RIC1, stronger effect = lower value 1.07 | S. cerevisiae deletion strains, locus YLR058C, strain SHM2, stronger effect = lower value 1.02 | S. cerevisiae deletion strains, locus YLR102C, strain apc9, stronger effect = lower value 1.02 | S. cerevisiae deletion strains, locus YLR262C, strain YPT6, stronger effect = lower value 1.05 | S. cerevisiae deletion strains, locus YLR268W, strain sec22, stronger effect = lower value 1.02 | S. cerevisiae deletion strains, locus YLR330W, strain CHS5, stronger effect = lower value 1.01 | S. cerevisiae deletion strains, locus YLR342W, strain FKS1 (second series), stronger effect = lower value 1.02 | S. cerevisiae deletion strains, locus YLR371W, strain rom2, stronger effect = lower value 1.03 | S. cerevisiae deletion strains, locus YLR418C, strain cdc73, stronger effect = lower value 1.04 | S. cerevisiae deletion strains, locus YML016C, strain PPZ1, stronger effect = lower value 1.01 | S. cerevisiae deletion strains, locus YML032C, strain rad52, stronger effect = lower value 1.05 | S. cerevisiae deletion strains, locus YML124C, strain tub3, stronger effect = lower value 1.03 | S. cerevisiae deletion strains, locus YMR078C, strain ctf18, stronger effect = lower value 1.04 | S. cerevisiae deletion strains, locus YMR223W, strain ubp8, stronger effect = lower value 1.04 | S. cerevisiae deletion strains, locus YMR263W, strain SAP30, stronger effect = lower value 1 | S. cerevisiae deletion strains, locus YMR307W, strain GAS1, stronger effect = lower value 1.08 | S. cerevisiae deletion strains, locus YNL067W, strain RPL9B, stronger effect = lower value 1.01 | S. cerevisiae deletion strains, locus YNL128W, strain TEP1, stronger effect = lower value 1.02 | S. cerevisiae deletion strains, locus YNL153C, strain GIM3, stronger effect = lower value 0.999 | S. cerevisiae deletion strains, locus YNL233W, strain BNI4, stronger effect = lower value 1.01 | S. cerevisiae deletion strains, locus YNL250W, strain rad50, stronger effect = lower value 1.06 | S. cerevisiae deletion strains, locus YNL271C, strain bni1, stronger effect = lower value 1.03 | S. cerevisiae deletion strains, locus YNL298W, strain CLA4, stronger effect = lower value 1.03 | S. cerevisiae deletion strains, locus YNL307C, strain MCK1, stronger effect = lower value 1.04 | S. cerevisiae deletion strains, locus YNL322C, strain KRE1, stronger effect = lower value 1.02 | S. cerevisiae deletion strains, locus YNR052C, strain pop2, stronger effect = lower value 1.04 | S. cerevisiae deletion strains, locus YOL006C, strain TOP1, stronger effect = lower value 1.03 | S. cerevisiae deletion strains, locus YOL012C, strain htz1 0.937 | S. cerevisiae deletion strains, locus YOL147C, strain pex11, stronger effect = lower value 1.03 | S. cerevisiae deletion strains, locus YOR061W, strain CKA2, stronger effect = lower value 1.01 | S. cerevisiae deletion strains, locus YOR069W, strain VPS5, stronger effect = lower value 1 | S. cerevisiae deletion strains, locus YOR136W, strain idh2, stronger effect = lower value 1.03 | S. cerevisiae deletion strains, locus YOR144C, strain elg1, stronger effect = lower value 1.02 | S. cerevisiae deletion strains, locus YOR184W, strain ser1, stronger effect = lower value 1.04 | S. cerevisiae deletion strains, locus YOR316C, strain cot1, stronger effect = lower value 1.02 | S. cerevisiae deletion strains, locus YPL055C, strain LGE1, stronger effect = lower value 1.03 | S. cerevisiae deletion strains, locus YPL241C, strain CIN2, stronger effect = lower value 1.01 | S. cerevisiae deletion strains, locus YPR119W, strain clb2, stronger effect = lower value 1.03 | S. cerevisiae deletion strains, locus YPR141C, strain kar3, stronger effect = lower value 1.04 | S. cerevisiae deletion strains, locus YPR163C, strain tif3, stronger effect = lower value 1.02 | S. cerevisiae deletion strains, locus YPR167C, strain met16, stronger effect = lower value 1.02 | S. cerevisiae deletion strains, strain wtn01, stronger effect = lower value 1 | S. cerevisiae strains, strain wild type, stronger effect = lower value 1.02
